Assay [1] can be described thus: qHTS for Inhibitors of Plasmodium falciparum (DD2) proliferation (AID 504314).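 Further: parasite DNA measured by SYBR Green fluorescence after red cell lysis.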 In a few lines: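 Fluorescence read-out (ex 485/em 535 nm) of SYBR Green-stained parasite DNA quantifies intraerythrocytic growth. Cultures at 0.3% parasitemia and 2.5% hematocrit were treated for 72 h; data normalized to DMSO and 0.29 uM artemisinin wells.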
(qHTS replaces the single test concentration by a dilution series.)

Assay [2] in a line: qHTS for Inhibitors of Plasmodium falciparum (GB4) proliferation (AID 504315). Further: nearly all actives have a fitted effect of over 50% in size. Further: potency means the concentration at half of the fitted maximal effect. The essentials:
(§1)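 Erythrocytes infected with P. falciparum line (0.3% parasitemia, 2.5% hematocrit final) incubated with compounds 72 h at 37 °C, 5% CO2; SYBR Green lysis buffer added, fluorescence read next day. Normalized to 0.29 uM artemisinin and DMSO.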

Assay [3] in a line: qHTS for Inhibitors of Plasmodium falciparum (7G8) proliferation (AID 504316). Further: nearly all actives have a fitted effect of over 65% in size. Further: potency means the concentration at half of the fitted maximal effect. The essentials:
as §1

Assay [4] can be described thus: qHTS for Inhibitors of Plasmodium falciparum (HB3) proliferation (AID 504318). Further: nearly all actives have a fitted effect of over 60% in size. The essentials: as §1
Assay [5] in a line: qHTS for Inhibitors of Plasmodium falciparum (CP250) proliferation (AID 504320). The essentials:
as §1

Among the data in PubChem BioAssay (NCATS) are Potency values, retold here.

Results filed as inconclusive are left out. Calls of active or inactive are those of the source. The call rests on the fitted dose curve; in most records, active means well fitted curve in the direction sought with a large enough effect; inconclusive means small, poorly fitted or top-dose-only effect, or another doubt; inactive means no such curve, though single readings can be large; an effect the other way counts as inactive or inconclusive.

`CCCCC1=CC2=CC(=O)C(C)(OC(=O)CC)C(=O)C2=CN1c1ccncc1` (centres undefined): the Potency result in assay [1], in assay [2], in assay [3], in assay [4] and in assay [5] was “inactive” throughout.
Consider `COC(=O)CCC(=O)OC1(C)C(=O)C=C2C=C(C3CC3)N(C3CCCCC3)C=C2C1=O` (centres undefined), for which the Potency entry in assay [1], in assay [2], in assay [3], in assay [4] and in assay [5] was “inactive” throughout.
In the case of `COC/C=C/C1=CC2=CC(=O)C(C)(OC(=O)c3cnc4ccccc4n3)C(=O)C2=CN1Cc1ccco1` (centres undefined), the Potency result in assay [1], in assay [2], in assay [3], in assay [4] and in assay [5] was “inactive” each time.
Take `COC(=O)CCCC1=CC2=C(c3ccccc3)C(=O)C(C)(OC(=O)C3CCCC3)C(=O)C2=CN1CC(C)C` (centres undefined): the Potency entry in assay [1], in assay [2], in assay [3], in assay [4] and in assay [5] was “inactive” each time.
Regarding `CCN1C(=O)N(C)[C@@H](c2ccccc2)C(C(=O)OC)=C1C`, the Potency result in assay [1], in assay [2], in assay [3] and in assay [5] was “inactive” in each case.
As for `COC(=O)C1=C(C)N(Cc2ccco2)C(=O)N[C@@H]1c1ccco1`, the Potency result in assay [1], in assay [2], in assay [3] and in assay [5] was “inactive” each time.
In the case of `C=CCN1C=C2C(=O)C(C)(OC(=O)CCC(=O)OC)C(=O)C(Br)=C2C=C1c1ccc(OC)cc1` (centres undefined), the Potency entry in assay [1], in assay [2], in assay [3] and in assay [5] was “inactive” in each case.
As for `C=CCN1c2ccccc2[C@]23C[C@@H](C(=O)OC)N=C2NC(C(=O)OC)=C(C(=O)OC)[C@H]13`, the Potency result in assay [1], in assay [2], in assay [3] and in assay [5] was “inactive” in each case.
Consider `COC(=O)[C@]1(C)C=C[C@@H](C)[C@H](c2ccccc2Br)N1C(=O)C(F)(F)F`, for which the Potency result in assay [1], in assay [2], in assay [3], in assay [4] and in assay [5] was “inactive” in each case.
As to `CCN(CC)CCCN1C=C2C(=O)C(C)(OC(=O)CCC(=O)OC)C(=O)C(Br)=C2C=C1c1ccc(OC)cc1` (centres undefined), the Potency result in assay [1], in assay [2], in assay [3] and in assay [5] was “inactive” throughout.
On to `COC(=O)[C@@H](NC(=O)N1CCc2nc(-c3ccc(OC)cc3C)c3c(c2C1)CO[C@@H](c1ccccc1)C3)C(C)C`, for which the Potency result in assay [1] and in assay [5] was “inactive” throughout. In addition, the Potency in assay [2] is 1.9 µM (active); in assay [3], 1.69 µM (active).
In the case of `CCCCC1=CC2=C(c3ccco3)C(=O)C(C)(OC(=O)c3ccc(OC)cc3)C(=O)C2=CN1C1CCCC1` (centres undefined), the Potency result in assay [1], in assay [2], in assay [3], in assay [4] and in assay [5] was “inactive” throughout.
Consider `CCOC(=O)OC[C@H]1O[C@H](c2ccccc2)C=C[C@H]1OC(=O)OCC`, for which the Potency entry in assay [1], in assay [2], in assay [3], in assay [4] and in assay [5] was “inactive” throughout.
Consider `COc1cccc([C@@H]2Oc3ccc(Br)cc3[C@H](O)[C@@H]2O)c1`, for which the Potency result in assay [1], in assay [2], in assay [3], in assay [4] and in assay [5] was “inactive” each time.
As to `COC/C=C/C1=CC2=CC(=O)C(C)(OC(=O)c3cnc4ccccc4n3)C(=O)C2=CN1Cc1ccc2c(c1)OCO2` (centres undefined), the Potency result in assay [1], in assay [2], in assay [3] and in assay [5] was “inactive” throughout.
Turning to `CCOC(=O)CN1C(=O)N[C@@H](c2ccccc2)[C@@H](C(=O)OC)[C@H]1C`, the Potency entry in assay [1], in assay [2], in assay [3] and in assay [5] was “inactive” throughout.
As for `CC1(C)O[C@@H]2[C@@H](O1)C(c1ccccc1)(c1ccccc1)OP(=O)(O)OC2(c1ccccc1)c1ccccc1`, the Potency entry in assay [1], in assay [2], in assay [3] and in assay [5] was “inactive” each time.
On to `COC(=O)C1=C(C(=O)OC)[C@@H]2Nc3ccccc3[C@@]23C[C@@H](C(=O)OC)N(C(=O)c2ccco2)C3=N1`, for which the Potency entry in assay [1], in assay [2], in assay [3] and in assay [5] was “inactive” each time.
Regarding `CC1(OC(=O)CCc2ccccc2)C(=O)C=C2C=C(c3ccc(C#N)cc3)N(Cc3ccco3)C=C2C1=O` (centres undefined), the Potency result in assay [1], in assay [2], in assay [3] and in assay [5] was “inactive” throughout.
Take `CC(C)(C)N1C(=O)[C@@H]2[C@H]3[C@H](O)[C@H](O)CC(=NOCc4ccccc4)[C@H]3CC[C@H]2C1=O`: the Potency entry in assay [1], in assay [2], in assay [3] and in assay [5] was “inactive” in each case.
Regarding `CCCCC1=CC2=CC(=O)C(C)(OC(=O)CC)C(=O)C2=CN1CCCN(CC)CC` (centres undefined), the Potency entry in assay [1], in assay [2], in assay [3], in assay [4] and in assay [5] was “inactive” throughout.
Take `COC(=O)CCCC1=CC2=C(c3ccccc3)C(=O)C(C)(OC(=O)C3CCCC3)C(=O)C2=CN1Cc1ccccc1` (centres undefined): the Potency result in assay [1], in assay [2], in assay [3] and in assay [5] was “inactive” throughout.
With `CCN1C(=O)[C@@H]2[C@H]3[C@H](O)[C@H](O)CC(=NO[C@@H](C)c4cc(-c5c(C)cc(C)cc5C)no4)[C@@H]3CC[C@H]2C1=O`, the Potency result in assay [1], in assay [2], in assay [3] and in assay [5] was “inactive” each time.
With `CCCCc1nc2c(c3c1C[C@H](C)OC3)CN(S(=O)(=O)c1ccc3c(c1)OCCN3C)CC2`, the Potency entry in assay [1], in assay [2], in assay [3] and in assay [5] was “inactive” throughout.
In the case of `C=C(C(C)=O)C(O)c1cccs1` (centres undefined), the Potency entry in assay [1], in assay [2], in assay [3] and in assay [5] was “inactive” throughout.
For the compound `C=C(C)C(=O)c1ccc2c(c1)OCO2`, the Potency result in assay [1], in assay [2], in assay [3] and in assay [5] was “inactive” in each case.
Turning to `COC(=O)CCCC1=CC2=C(c3ccccc3)C(=O)C(C)(OC(=O)C3CCCC3)C(=O)C2=CN1C1CCCC1` (centres undefined), the Potency result in assay [1], in assay [2], in assay [3] and in assay [5] was “inactive” throughout.
Turning to `CCCCC1=CC2=C(c3ccco3)C(=O)C(C)(OC(=O)c3ccc(OC)cc3)C(=O)C2=CN1CCOC` (centres undefined), the Potency result in assay [1], in assay [2], in assay [3] and in assay [5] was “inactive” in each case.
For the compound `COC(=O)CCC(=O)OC1(C)C(=O)C2=CN(c3ccccc3)C(c3ccc(OC)cc3)=CC2=C(Br)C1=O` (centres undefined), the Potency entry in assay [1], in assay [2], in assay [3] and in assay [5] was “inactive” in each case.
Regarding `CCOC(=O)N1C2=NC(C(=O)OC)=C(C(=O)OC)[C@@H]3N(C)c4ccc(OC)cc4[C@]23C[C@H]1C(=O)OC`, the Potency entry in assay [1], in assay [2], in assay [3] and in assay [5] was “inactive” each time.
